Test results published in ChEMBL document CHEMBL3988442, “University of Dundee, Small-Polar-MMV Screening Library” (2021).

Target: AMP-activated protein kinase, AMPK (Homo sapiens) (UniProt P54646+O43741+P54619+Q9UGJ0+Q9Y478+Q13131+Q9UGI9)
Assay: AMP-dependent Kinase enzyme assay. An in vitro enzyme assay that detects ADP turnover that is directly proportional to AMPK activity. This uses naive AMPK that is activated during the assay with MK-8722
Type: functional
Parameters: scale not given: direction of the effect not stated beside the values
Details: 30 µM

SMILES | Percent Effect [%]
OCCN1CCCC(c2cccc(-c3ccccc3F)n2)C1 (stereo not given) | 20.3
CCS(=O)(=O)N1Cc2ccccc2CC1C(=O)OCc1c(C)noc1C (stereo not given) | -0.838
Cc1ccc(S(=O)(=O)N2CCN(Cc3ccncc3)CC2)c(Cl)c1 | -6.37
CC(C)C1C(=O)NCCN1C(=O)CCCc1nc(C(C)(C)C)no1 (stereo not given) | -5.25
CCc1nc(CSc2nnc(N)n2C2CC2)no1 | 7.62
COc1ccc(-c2cc3nc(CCNC(=O)C4CC4)nn3cn2)cc1 | -2.76
Cn1cc(-c2cc(C(=O)N3CCOCC3)c3ccc(F)cc3n2)cn1 | 18.9
COc1ccc(CCN(C)C(=O)c2cc(C(C)=O)c[nH]2)cc1OC | -3.69
CCc1nc(CCNc2ncccc2C#N)sc1C | -3.24
N#CC1COCCN1C(=O)c1ccc2cc[nH]c2c1 (stereo not given) | 6.24
Cc1cc(CNC(=O)c2cc(NC(=O)C(C)C)ccc2Cl)no1 | 4.16
CCCNC(=O)c1cnc2n1CCCC2 | 0.00547
CNC(=O)Cc1ccc(NC(=O)NCc2nc(C)sc2C)cc1 | 0.571
CN(CCc1ccccc1)c1cnn(CC2COCCO2)c(=O)c1 (stereo not given) | 8.71
CN(C)C(=O)c1ccc2c(c1)nc(N1CC[C@H](O)C1)n2C | 1.76
CCS(=O)(=O)NCc1nc(C)cc(N2CCCCC2)n1 | 0.829
Cc1cnc(CN(C)Cc2cccc(OC(F)(F)F)c2)cn1 | -3.05
CN(CC(=O)NCC(=O)Nc1ccc(F)cc1)Cc1cccs1 | -1.85
CCCSCC(=O)N1CCCC(CO)(CCC)C1 (stereo not given) | 7
O=C1C(N2CC[C@@H](O)C2)CCCN1Cc1cccc(C(F)(F)F)c1 (stereo not given in full) | 5.51

SMILES | Percent Effect [%]
CC(C)C(C(=O)O)c1cccc(Cl)c1 (stereo not given) | -3.52
CC(C)(C)C(NC(=O)CCCS(C)(=O)=O)c1ccc(F)cc1F (stereo not given) | 7.18
CC(c1ccncn1)N(C)S(=O)(=O)NCc1ccccc1 (stereo not given) | -13.5
c1cncc(OC2CCN(CCn3cc4ccccc4n3)CC2)c1 | 13.1
COc1cccc(NC(=O)CN(C(C)C)C2CC2)c1 | -0.663
COc1ccc(C2CCN(CCCC#N)CC2)cc1 | 3.86
O=C(c1cc(-c2ccccc2)nc2onc(C3CC3)c12)N1CC[C@H](O)C1 | 4.85
Cc1cc(C)n(C2CN(c3nc(-c4ccncc4)nc4c3CCC4)C2)n1 | 2.99
COc1ncc(NCc2ccc(C#N)cc2)cc1C(N)=O | 2.92
CNC(=O)[C@@H](C)NC(=O)c1cc(-c2ccc(F)cc2)c(C)s1 | 2.33
Cc1ccc(-c2cc(CNC(=O)NC3CCCCNC3=O)on2)cc1 (stereo not given) | -0.304
CNC(=O)c1cn2cc(-c3ccc(F)cc3)n(CC=C(C)C)c(=O)c2n1 | 3.81
Cc1cc(C(=O)NC(C)Cc2cccc(Cl)c2)n(C)n1 (stereo not given) | 10.6
CNC(=O)COC(=O)c1ccn(-c2ccc(Cl)c(Cl)c2)n1 | 1.87
CC(=O)N1CCc2nc(N(C)C)nc(NCCc3ccccc3)c2CC1 | 3.82
O=S(=O)(NC1CCN(CC(F)(F)F)C1)c1cc(F)cc(F)c1 (stereo not given) | 4.84
NC(=O)c1cc(C2CCCN(Cc3ccc4c(c3)OCCO4)C2)n[nH]1 (stereo not given) | 3.64
CCCC(=O)Nc1cccc(C(=O)N(C)CCCC2CCCO2)c1 (stereo not given) | 7.97
O=S(=O)(N1CCOCC1)N1CCCCC1CCn1cccn1 (stereo not given) | 29.5
Cc1nc2n(n1)CC(Nc1nc(C(F)(F)F)nc3ccccc13)CC2 (stereo not given) | 1.51
